Test results from PubChem BioAssay (NCI).
This is part of a sample that, as a whole, favours compounds with a hit. Of some 79,000 tested, about 15% had one in any assay. The source made the active and inactive calls. Rule as the data show it: active = growth inhibition above about 70%; inactive = the rest.

Assays:
[1] = NCI Yeast Anticancer Drug Screen. Data for the rad52 strain (AID 147);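 also: 0% = growth of vehicle-treated control cultures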; settings: S. cerevisiae rad52 mutant growth inhibition, active compounds read high
Method in brief: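 Here a repair-compromised yeast strain receives each compound; its growth is then quantified and normalised to vehicle-only controls.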

[2] = NCI Yeast Anticancer Drug Screen. Data for the wt1 strain (AID 149);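 also: 0% = growth of vehicle-treated wt1 cultures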; settings: S. cerevisiae wt1 strain (SPY 50644) growth inhibition, active compounds read high
Method in brief: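 The wt1 strain was treated with compounds, and growth was compared with vehicle-treated cultures to give inhibition.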

[3] = NCI Yeast Anticancer Drug Screen. Data for the rad50EPP+ strain (AID 151);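 also: 0% = growth of vehicle-treated control cultures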; settings: S. cerevisiae rad50 mutant strain, active compounds read high
Method in brief: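 Read-out is yeast growth inhibition relative to vehicle; cells used were the rad50EPP+ strain.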

[4] = NCI Yeast Anticancer Drug Screen. Data for the rad50 strain (AID 155);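 also: 0% = growth of vehicle-only cultures of the same strain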; settings: S. cerevisiae rad50 strain growth inhibition, active compounds read high
Method in brief: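 Cells are treated with compound, grown, and their growth is then scored against vehicle-only cultures of the same repair-deficient yeast strain.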

[5] = NCI Yeast Anticancer Drug Screen. Data for the mec2-1 strain (AID 157); settings: S. cerevisiae mec2-1 strain, active compounds read high
Method in brief: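 Using mec2-1 yeast: add compound, measure growth, express inhibition versus vehicle-treated cultures.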

[6] = NCI Yeast Anticancer Drug Screen. Data for the sgs1 mgt1 strain (AID 161);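 also: 0% = growth of cultures given vehicle only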; settings: S. cerevisiae sgs1 mgt1 strain, active compounds read high
Method in brief: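 Compounds are added to genetically altered yeast, and growth is compared with cultures given vehicle alone to give percent inhibition.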

[7] = NCI Yeast Anticancer Drug Screen. Data for the CLN2oe strain (AID 163);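 also: 0% = growth of vehicle-only control cultures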; settings: S. cerevisiae CLN2oe strain, active compounds read high
Method in brief: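 Whole-cell yeast growth assay. A strain engineered for altered cell-cycle control received compound, and inhibition relative to vehicle-treated cultures was recorded.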

[8] = NCI Yeast Anticancer Drug Screen. Data for the cln2 rad14 strain (AID 165);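 also: 0% = growth equal to vehicle treated cultures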; settings: S. cerevisiae cln2 rad14 strain, active compounds read high
Method in brief: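 Yeast strain cln2 rad14, bearing defects in cell cycle control and DNA repair, serves as the test system; values reflect growth inhibition compared with vehicle.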

[9] = NCI Yeast Anticancer Drug Screen. Data for the bub3 strain (AID 167); settings: S. cerevisiae bub3 mutant strain, active compounds read high
Method in brief: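 Part of a panel of yeast mutants defective in DNA damage repair or cell cycle regulation. Each strain is grown with compound, and inhibition is calculated relative to solvent-treated cultures.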

[10] = NCI Yeast Anticancer Drug Screen. Data for the wt2 strain (AID 169);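 also: 0% = growth of vehicle-treated yeast cultures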; settings: S. cerevisiae wt2 strain growth inhibition, active compounds read high
Method in brief: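 Treated yeast vs. vehicle-treated yeast: growth inhibition determined.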

[11] = NCI Yeast Anticancer Drug Screen. Data for the mlh1 strain (AID 171);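 also: 0% = growth of vehicle-treated control cultures of the same strain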; settings: S. cerevisiae mlh1 strain growth inhibition, active compounds read high
Method in brief: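 A yeast strain with a defined genetic lesion serves as the test organism. Cultures receive compound or vehicle, and growth is measured.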

[12] = NCI Yeast Anticancer Drug Screen. Data for the sgs1 strain (AID 173);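 also: 0% = growth of vehicle-only control cultures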; settings: S. cerevisiae sgs1 mutant, active compounds read high
Method in brief: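 A genetically defined yeast mutant is incubated with the test compound, and its growth is compared to that of the same strain given vehicle.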

[13] = NCI Yeast Anticancer Drug Screen. Data for the mlh1 rad18 strain (AID 175); settings: S. cerevisiae mlh1 rad18 strain growth inhibition, active compounds read high
Method in brief: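 Steps: expose repair-defective yeast to compound; measure growth; express inhibition against vehicle-treated controls.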

[14] = NCI Yeast Anticancer Drug Screen. Data for the rad18 strain (AID 177); settings: S. cerevisiae rad18 mutant growth inhibition, active compounds read high
Method in brief: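 Measured value is growth inhibition of a yeast strain bearing a DNA repair alteration, referenced to vehicle-treated cells.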

[15] = NCI Yeast Anticancer Drug Screen. Data for the rad14 strain (AID 159);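 also: 0% = growth of vehicle-treated control cultures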; settings: S. cerevisiae rad14 strain growth inhibition, active compounds read high
Method in brief: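 Readout: yeast growth inhibition, referenced to vehicle-only cultures. Strain bears a defined alteration in DNA damage repair.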

[16] = at 5.0 µM (retest, dose inferred, filed as 0.5)
[17] = at 50.0 µM (retest, dose inferred, filed as 5.0)

Measured: growth inhibition

COc1cc(O)c(O)c(C(C)(C)C)c1
active: [9]; [17] 82% | [13]; [17] 82%
inactive: [1]; at 1.2 µM -1% | [1]; at 3.7 µM 3% | [1]; at 11.0 µM 5% | [1]; at 33.0 µM 10% | [1]; at 100.0 µM 19% | [2]; at 1.2 µM -1% | [2]; at 3.7 µM -1% | [2]; at 11.0 µM 4% | [2]; at 33.0 µM 3% | [2]; at 100.0 µM 4% | [3]; at 1.2 µM 12% | [3]; at 3.7 µM 16% | [3]; at 11.0 µM 41% | [3]; at 33.0 µM 53% | [3]; at 100.0 µM 50% | [4]; at 1.2 µM 0% | [4]; at 3.7 µM -2% | [4]; [16] 10% | [4]; at 11.0 µM 3% | [4]; at 33.0 µM 6% | [4]; [17] 38% | [4]; at 50.0 µM 63.7% | [4]; at 100.0 µM 12% | [5]; at 1.2 µM -3% | [5]; at 3.7 µM -1% | [5]; [16] 4% | [5]; at 11.0 µM 0% | [5]; at 33.0 µM 5% | [5]; [17] 16% | [5]; at 50.0 µM 59.5% | [5]; at 100.0 µM 18% | [6]; [16] 2% | [6]; [17] 50% | [6]; at 50.0 µM 63.8% | [7]; at 1.2 µM -1% | [7]; at 3.7 µM -3% | [7]; at 11.0 µM 3% | [7]; at 33.0 µM -3% | [7]; at 100.0 µM -6% | [8]; [16] -14% | [8]; [17] 18% | [8]; at 50.0 µM 4.65% | [9]; at 1.2 µM -6% | [9]; at 3.7 µM -5% | [9]; [16] 0% | [9]; at 11.0 µM 2% | [9]; at 33.0 µM 7% | [9]; at 50.0 µM 61.1% | [9]; at 100.0 µM 17% | [10]; at 1.2 µM -1% | [10]; at 3.7 µM 0% | [10]; at 11.0 µM 8% | [10]; at 33.0 µM 12% | [10]; at 100.0 µM 17% | [11]; at 1.2 µM 3% | [11]; at 3.7 µM 3% | [11]; at 11.0 µM 9% | [11]; at 33.0 µM 15% | [11]; at 100.0 µM 26% | [12]; at 1.2 µM 1% | [12]; at 3.7 µM 7% | [12]; at 11.0 µM 16% | [12]; at 33.0 µM 8% | [12]; at 100.0 µM 43% | [13]; [16] 20% | [13]; at 50.0 µM 22.9% | [14]; at 1.2 µM 0% | [14]; at 3.7 µM 1% | [14]; at 11.0 µM -17% | [14]; at 33.0 µM 8% | [14]; at 100.0 µM 16%

O=C(/C=C/c1cc(Cl)cc(Cl)c1O)c1cccc(O)c1
inactive: [1]; at 1.2 µM 37% | [1]; at 3.7 µM 36% | [2]; at 1.2 µM 4% | [2]; at 3.7 µM 6% | [2]; at 11.0 µM 50% | [3]; at 1.2 µM 66% | [4]; at 1.2 µM 1% | [4]; at 3.7 µM 16% | [4]; [16] 14% | [4]; at 11.0 µM 67% | [5]; at 1.2 µM -19% | [5]; at 3.7 µM 0% | [5]; [16] -9% | [15]; at 1.2 µM 31% | [15]; at 3.7 µM 48% | [6]; [16] 6% | [7]; at 1.2 µM 9% | [7]; at 3.7 µM 23% | [8]; [16] 29% | [9]; at 1.2 µM -12% | [9]; at 3.7 µM -11% | [9]; [16] 38% | [9]; at 11.0 µM 39% | [10]; at 1.2 µM 29% | [10]; at 3.7 µM 27% | [11]; at 1.2 µM 0% | [11]; at 3.7 µM 21% | [12]; at 1.2 µM 22% | [12]; at 3.7 µM 23% | [13]; [16] 46% | [14]; at 1.2 µM 14% | [14]; at 3.7 µM 13% | [14]; at 11.0 µM 56%
active: [1]; at 11.0 µM 80% | [1]; at 33.0 µM 98% | [1]; at 100.0 µM 99% | [2]; at 33.0 µM 98% | [2]; at 100.0 µM 97% | [3]; at 3.7 µM 70% | [3]; at 11.0 µM 86% | [3]; at 33.0 µM 97% | [3]; at 100.0 µM 97% | [4]; at 33.0 µM 97% | [4]; [17] 97% | [4]; at 50.0 µM 94% | [4]; at 100.0 µM 97% | [5]; at 11.0 µM 85% | [5]; at 33.0 µM 99% | [5]; [17] 99% | [5]; at 50.0 µM 95.2% | [5]; at 100.0 µM 98% | [15]; at 11.0 µM 96% | [15]; at 33.0 µM 98% | [15]; at 100.0 µM 97% | [6]; [17] 95% | [6]; at 50.0 µM 94% | [7]; at 11.0 µM 74% | [7]; at 33.0 µM 98% | [7]; at 100.0 µM 98% | [8]; [17] 98% | [8]; at 50.0 µM 91.5% | [9]; at 33.0 µM 97% | [9]; [17] 97% | [9]; at 50.0 µM 93.2% | [9]; at 100.0 µM 97% | [10]; at 11.0 µM 89% | [10]; at 33.0 µM 98% | [10]; at 100.0 µM 98% | [11]; at 11.0 µM 80% | [11]; at 33.0 µM 98% | [11]; at 100.0 µM 98% | [12]; at 11.0 µM 78% | [12]; at 33.0 µM 98% | [12]; at 100.0 µM 98% | [13]; [17] 97% | [13]; at 50.0 µM 92.7% | [14]; at 33.0 µM 98% | [14]; at 100.0 µM 98%

CCCCCCCCCCCCNC(C)=O
active: [4]; [17] 93% | [4]; at 50.0 µM 81.3% | [4]; at 100.0 µM 90% | [5]; [17] 78% | [5]; at 50.0 µM 83% | [6]; [17] 88% | [6]; at 50.0 µM 81% | [9]; [17] 91% | [9]; at 50.0 µM 80% | [11]; at 100.0 µM 72% | [13]; [17] 94% | [13]; at 50.0 µM 91.8%
inactive: [1]; at 1.2 µM -5% | [1]; at 3.7 µM -7% | [1]; at 11.0 µM -8% | [1]; at 33.0 µM -12% | [1]; at 100.0 µM 54% | [2]; at 1.2 µM -6% | [2]; at 3.7 µM -6% | [2]; at 11.0 µM -8% | [2]; at 33.0 µM -7% | [2]; at 100.0 µM 9% | [3]; at 1.2 µM -2% | [3]; at 3.7 µM 1% | [3]; at 11.0 µM 7% | [3]; at 33.0 µM 14% | [3]; at 100.0 µM 26% | [4]; at 1.2 µM -10% | [4]; at 3.7 µM -8% | [4]; [16] -165% | [4]; at 11.0 µM 2% | [4]; at 33.0 µM 3% | [5]; at 1.2 µM 2% | [5]; at 3.7 µM -3% | [5]; [16] -47% | [5]; at 11.0 µM 8% | [5]; at 33.0 µM 3% | [5]; at 100.0 µM 3% | [15]; at 1.2 µM -3% | [15]; at 3.7 µM 0% | [15]; at 11.0 µM -2% | [15]; at 33.0 µM 1% | [15]; at 100.0 µM 40% | [6]; [16] -63% | [8]; [16] -61% | [8]; [17] -2% | [8]; at 50.0 µM 15.3% | [9]; at 1.2 µM -9% | [9]; at 3.7 µM -3% | [9]; [16] -62% | [9]; at 11.0 µM -2% | [9]; at 33.0 µM -1% | [9]; at 100.0 µM 13% | [10]; at 1.2 µM -2% | [10]; at 3.7 µM -1% | [10]; at 11.0 µM -3% | [10]; at 33.0 µM -7% | [10]; at 100.0 µM 24% | [11]; at 1.2 µM 6% | [11]; at 3.7 µM -8% | [11]; at 11.0 µM -4% | [11]; at 33.0 µM -6% | [12]; at 1.2 µM -2% | [12]; at 3.7 µM -3% | [12]; at 11.0 µM -3% | [12]; at 33.0 µM -4% | [12]; at 100.0 µM 43% | [13]; [16] -116% | [14]; at 1.2 µM -4% | [14]; at 3.7 µM -4% | [14]; at 11.0 µM -2% | [14]; at 33.0 µM -3% | [14]; at 100.0 µM 61%
